TRPML1 ag: activates the human TRPML1 channel; Q9GZU1; TRPML1-expressing cells, Ca2+ dye fluorescence, FDSS; activation, % (test concentration not listed); 410,000 tested, 0.12% active; AID 624414; in the data active = activation above about 50%; inconclusive = mostly about 30% to 49%; also: 0% is about no effect
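TRPML1-DL cells, Tet-induced overnight (~16 h, 37 degrees C), loaded 45-90 min at room temperature with Ca8 no-wash calcium dye plus quencher. FDSS fluorescence: 10 s baseline, compound pin-transfer, 110 s agonist read, then EC80 54-4 (4uM final) and 110 s antagonist read.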
TRPML1 inh: human mucolipin-1 channel inhibition; AID 624415; 390,000 tested, 0.02% active; TRPML1-inducible cells, Ca2+ dye fluorescence, FDSS; hits give low values; inhibition of EC80 agonist-evoked calcium signal; Q9GZU1; activity change, negative = inhibition, % (test concentration not listed); in the data active = activity change below about -50%; inconclusive = between about -30% and that limit;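 also: stimulus is agonist 54-4 at its EC80 concentration; % is scaled to controls: 0 for no effect and ±100 for the full control effect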
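TRPML1-DL cells, Tet-induced overnight (~16 h, 37 °C) at 1,500 cells/well, were loaded with Ca8 no-wash dye plus quencher for 45-90 min at room temperature. Compounds were pinned during FDSS kinetic reading; agonist 54-4 at EC80 (4 uM final) then added.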
TRPV1 PAM: potentiators of human vanilloid receptor 1 (TRPV1) | potentiation, % at 8.33 µM | TRPV1-expressing cells, Fluo-8 calcium influx, capsaicin EC20 potentiation | 320,000 tested, 0.02% active; in the data active = potentiation above about 80%; inconclusive = between about 30% and that limit; also: 0% is about no effect
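Fluo-8 calcium influx in TRPV1-expressing cells, kinetic read (ex 480/em 520 nm). Compound added and read 3 min for agonist activity, followed by capsaicin at EC20 final and 2 min further read for enhancement.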
TRPV1 agonist: activates the human vanilloid receptor TRPV1; 320,000 tested, 0.19% active; AID 540275; Q8NER1; activation, % at 8.33 µM; TRPV1-expressing cells, Fluo-8 calcium influx, agonist mode; in the data active = activation above about 80%; inconclusive = between about 30% and that limit; also: 0% is about no effect
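TRPV1-expressing cells were cultured overnight at 35.5C and loaded with Fluo-8 calcium dye for 40 to 90 min at room temperature. After a 10 s baseline, compound was added and calcium influx was read kinetically for 3 min (ex 480/em 520 nm).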
Active calls of the source: *; ? = inconclusive; nt = no result given. This is a sample that favours compounds with a hit; in the whole collection about 0.31% have one here.

SMILES | TRPML1 ag | TRPML1 inh | TRPV1 PAM | TRPV1 agonist
CCOC(=O)C1CCCN(c2ccc([N+](=O)[O-])c3nonc23)C1 (centres undefined) | 89* | -6 | -10 | 105*
O=C(CCCN1CCC2(CC1)C(=O)NCN2c1ccccc1)c1ccc(F)cc1 | 76* | 21 | -5 | 18
CCCCCCCCC(=O)NCc1ccc(O)c(OC)c1 | 2 | -5 | 4 | 105*
Cc1c(C(c2ccc(Cl)cc2Cl)c2c(O)c3ccccc3oc2=O)c(=O)n(-c2ccccc2)n1C (centres undefined) | 1 | 22 | 82* | -4
CCN(CC)c1ccc(/C=C/[N+](=O)[O-])cc1 | 71* | 1 | -6 | ?
COc1cc(CNCCc2ccc3c(c2)OCO3)ccc1O | 1 | 14 | -13 | 2
O=C1/C(=C/c2ccc(N(CCCl)CCCl)cc2)Cc2ccccc21 | 73* | nt | nt | nt
c1ccc(CCN2CCCCC2)cc1 | 0 | nt | nt | nt
CC(=O)NCC(N)C(=O)c1ccc(Cl)c(Cl)c1 (centres undefined) | -1 | nt | nt | nt
Cc1cc(/C=C/c2cccc3sc(C)[n+](CCCCI)c23)ccc1N(CCCl)CCCl | 14 | nt | nt | nt
CC1CCCN(c2ccc(C(=O)N3CCC4(CC3)OCCO4)cc2[N+](=O)[O-])C1 (centres undefined) | 0 | -3 | -9 | ?
CCCCn1nnnc1C(C1CC1)N1CCC2(CC1)C(=O)NCN2c1ccccc1 (centres undefined) | 2 | nt | nt | nt

Screens: PubChem BioAssay, National Center for Advancing Translational Sciences (NCATS)
